According to ChEMBL document CHEMBL2218924, “A broad activity screen in support of a chemogenomic map for kinase signalling research and drug discovery” (Biochem J, 2013):

These compounds were tested against Mitogen-activated protein kinase 3 (Homo sapiens) (UniProt P27361). Conditions: at 1 µM.
Mitogen-activated protein kinase 3 (Homo sapiens), sequence (P27361 whole entry): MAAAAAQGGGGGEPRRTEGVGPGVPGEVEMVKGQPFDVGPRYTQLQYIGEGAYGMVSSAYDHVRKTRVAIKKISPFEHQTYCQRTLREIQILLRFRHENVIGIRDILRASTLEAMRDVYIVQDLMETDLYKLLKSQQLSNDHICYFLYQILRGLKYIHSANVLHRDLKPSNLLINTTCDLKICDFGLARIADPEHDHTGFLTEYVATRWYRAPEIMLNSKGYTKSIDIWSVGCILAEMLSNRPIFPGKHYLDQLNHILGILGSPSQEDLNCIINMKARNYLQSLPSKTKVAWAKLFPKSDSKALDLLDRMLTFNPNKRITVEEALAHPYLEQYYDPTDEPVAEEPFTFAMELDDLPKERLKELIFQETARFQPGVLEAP

Structure (SMILES) | residual activity [%]
NC(=O)c1ccc2[nH]c(-c3ccc(Oc4ccc(Cl)cc4)cc3)nc2c1 | 99
Cc1nc(-c2ccccc2)c(-c2ccncc2)o1 | 116
CCOc1cc2ncnc(Nc3cccc(Br)c3)c2cc1OCC | 90
CC(C)n1cnc2/c(=N/c3cccc(Cl)c3)nc(NCCO)[nH]c21 | 92
Nc1nc(Nc2ccc(S(N)(=O)=O)cc2)nn1C(=S)Nc1c(F)cccc1F | 29
Cc1ccc(S(=O)(=O)/C=C/C#N)cc1 | 97
Ic1cccc(CSc2nnc(-c3ccncc3)o2)c1 | 82
O=C1NC(=O)c2c1c1c3ccccc3[nH]c1c1[nH]c3cc(Br)ccc3c21 | 103
O=C1NC(=O)/C(=C\c2ccc3nccnc3c2)S1 | 82
CCN(CC)CCCCN1c2ccccc2Oc2ccc(Cl)cc21 | 112
COc1cccc(-c2cc(=O)c3ccccc3o2)c1N | 106
O=C1c2ccccc2-[n+]2ccc3c([nH]c4ccccc43)c21 | 85
Oc1ccc(-c2nc(-c3ccc(F)cc3)c(-c3ccncc3)[nH]2)cc1 | 123
Cc1nc2cc3nc(-c4cccs4)cnc3cc2n1C | 114
COc1ccc(C(=O)Nc2sc3c(c2C(N)=O)CCCC3)cc1OC | 97
Cn1cc(/C=C2\C(=O)Nc3ccc(S(N)(=O)=O)cc32)c2ccccc21 | 85
Nc1ccc2ncnc(NCCc3ccc(Oc4ccccc4)cc3)c2c1 | 122
CO[C@H]1C[C@@H]2CC[C@@H](C)[C@@](O)(O2)C(=O)C(=O)N2CCCC[C@H]2C(=O)O[C@H]([C@H](C)C[C@@H]2CC[C@@H](O)[C@H](OC)C2)CC(=O)[C@H](C)/C=C(\C)[C@@H](O)[C@@H](OC)C(=O)[C@H](C)C[C@H](C)/C=C/C=C/C=C/1C | 83

Structure (SMILES) | residual activity [%]
CCC(=O)Nc1ccc2ncnc(Nc3cccc(Br)c3)c2c1 | 83
O=C(Nc1cccc(Nc2cc(Nc3cccc(C(F)(F)F)c3)ncn2)c1)C1CC1 | 96
O=[N+]([O-])c1ccc(-c2nc(-c3ccc(F)cc3)c(-c3ccncc3)[nH]2)cc1 | 85
O=c1c2ccccc2[nH]c(=S)n1CCN1CCC(=C(c2ccc(F)cc2)c2ccc(F)cc2)CC1 | 88
COc1cc2ncnc(Nc3ccc(NC(=O)c4ccccc4)cc3)c2cc1OC | 88
COc1ccc(OC)c2c(=S)c3ccccc3[nH]c12 | 97
O=C(O)c1ccc2c3c1cccc3c(=O)n1c3ccccc3nc21 | 117
Cn1cnc2cc3c(Nc4cccc(Br)c4)ncnc3cc21 | 103
COc1ccc(S(=O)(=O)N(CCO)c2ccccc2CN(C)C/C=C/c2ccc(Cl)cc2)cc1 | 82
CNc1cc2c(Nc3cccc(Br)c3)ncnc2cn1 | 86
COc1cc2ncnc(N3CCN(C(=O)Nc4ccc(Oc5ccccc5)cc4)CC3)c2cc1OC | 76
O=C(Nc1cccc(Nc2nccc(Nc3cccc(C(F)(F)F)c3)n2)c1)C1CC1 | 89
c1ccc(-c2n[nH]cc2-c2ccnc3ccccc23)nc1 | 88
O=c1cc(-c2cccc3c2Sc2ccccc2S3)oc(N2CCOCC2)c1 | 110
O=Nc1c(-c2c(O)[nH]c3ccccc23)[nH]c2ccccc12 | 114
Nc1n[nH]c2nnc(-c3c(-c4ccccc4)nn4ccccc34)cc12 | 21
CC(=O)O/N=C1\C(=C2\C(=O)Nc3cc(Br)ccc32)Nc2ccccc21 | 98

These compounds were tested against Mitogen-activated protein kinase 3 (Homo sapiens) (UniProt P27361). Conditions: at 10 µM.

Structure (SMILES) | residual activity [%]
NC(=O)c1ccc2[nH]c(-c3ccc(Oc4ccc(Cl)cc4)cc3)nc2c1 | 99
Cc1nc(-c2ccccc2)c(-c2ccncc2)o1 | 97
CCOc1cc2ncnc(Nc3cccc(Br)c3)c2cc1OCC | 55
CC(C)n1cnc2/c(=N/c3cccc(Cl)c3)nc(NCCO)[nH]c21 | 77
Nc1nc(Nc2ccc(S(N)(=O)=O)cc2)nn1C(=S)Nc1c(F)cccc1F | 3
Cc1ccc(S(=O)(=O)/C=C/C#N)cc1 | 114
Ic1cccc(CSc2nnc(-c3ccncc3)o2)c1 | 82
O=C1NC(=O)c2c1c1c3ccccc3[nH]c1c1[nH]c3cc(Br)ccc3c21 | 104
O=C1NC(=O)/C(=C\c2ccc3nccnc3c2)S1 | 77
CCN(CC)CCCCN1c2ccccc2Oc2ccc(Cl)cc21 | 114
COc1cccc(-c2cc(=O)c3ccccc3o2)c1N | 90
O=C1c2ccccc2-[n+]2ccc3c([nH]c4ccccc43)c21 | 94
Oc1ccc(-c2nc(-c3ccc(F)cc3)c(-c3ccncc3)[nH]2)cc1 | 93
Cc1nc2cc3nc(-c4cccs4)cnc3cc2n1C | 95
COc1ccc(C(=O)Nc2sc3c(c2C(N)=O)CCCC3)cc1OC | 86
Cn1cc(/C=C2\C(=O)Nc3ccc(S(N)(=O)=O)cc32)c2ccccc21 | 90
Nc1ccc2ncnc(NCCc3ccc(Oc4ccccc4)cc3)c2c1 | 74
CO[C@H]1C[C@@H]2CC[C@@H](C)[C@@](O)(O2)C(=O)C(=O)N2CCCC[C@H]2C(=O)O[C@H]([C@H](C)C[C@@H]2CC[C@@H](O)[C@H](OC)C2)CC(=O)[C@H](C)/C=C(\C)[C@@H](O)[C@@H](OC)C(=O)[C@H](C)C[C@H](C)/C=C/C=C/C=C/1C | 116

Structure (SMILES) | residual activity [%]
CCC(=O)Nc1ccc2ncnc(Nc3cccc(Br)c3)c2c1 | 85
O=C(Nc1cccc(Nc2cc(Nc3cccc(C(F)(F)F)c3)ncn2)c1)C1CC1 | 85
O=[N+]([O-])c1ccc(-c2nc(-c3ccc(F)cc3)c(-c3ccncc3)[nH]2)cc1 | 72
O=c1c2ccccc2[nH]c(=S)n1CCN1CCC(=C(c2ccc(F)cc2)c2ccc(F)cc2)CC1 | 61
COc1cc2ncnc(Nc3ccc(NC(=O)c4ccccc4)cc3)c2cc1OC | 83
COc1ccc(OC)c2c(=S)c3ccccc3[nH]c12 | 112
O=C(O)c1ccc2c3c1cccc3c(=O)n1c3ccccc3nc21 | 77
Cn1cnc2cc3c(Nc4cccc(Br)c4)ncnc3cc21 | 85
COc1ccc(S(=O)(=O)N(CCO)c2ccccc2CN(C)C/C=C/c2ccc(Cl)cc2)cc1 | 70
CNc1cc2c(Nc3cccc(Br)c3)ncnc2cn1 | 95
COc1cc2ncnc(N3CCN(C(=O)Nc4ccc(Oc5ccccc5)cc4)CC3)c2cc1OC | 95
O=C(Nc1cccc(Nc2nccc(Nc3cccc(C(F)(F)F)c3)n2)c1)C1CC1 | 91
c1ccc(-c2n[nH]cc2-c2ccnc3ccccc23)nc1 | 83
O=c1cc(-c2cccc3c2Sc2ccccc2S3)oc(N2CCOCC2)c1 | 125
O=Nc1c(-c2c(O)[nH]c3ccccc23)[nH]c2ccccc12 | 101
Nc1n[nH]c2nnc(-c3c(-c4ccccc4)nn4ccccc34)cc12 | 3
CC(=O)O/N=C1\C(=C2\C(=O)Nc3cc(Br)ccc32)Nc2ccccc21 | 102
